High-throughput results from PubChem BioAssay.
TGFb SMAD3 inh – qHTS for Inhibitors of TGF-b | AID 588855, 2011 | 1.2% of 410,000 active | Potency, µM (series often up to 46.1 µM), for inactives: at the highest dose activity, negative = inhibition, hits mostly inhibitors | HepG2 CAGA-GFP TGF-b/SMAD3 reporter, GFP fluorescence, 18 h; TGF-beta stimulated, 500 pg/mL final; further: potency means the concentration at half of the fitted maximal effect; on the % scale 0 is the no-effect control and ±100 the full control effect; nearly all actives have a fitted effect of over 65% in size
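GFP signal (ex488/em500-530) from TGF-beta-stimulated HEPG2 CAGA-GFP cells, 500 pg/mL final, 18 h at 37 degrees C in DMEM plus 1% FBS, normalized to unstimulated and DMSO-stimulated controls.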
TDP1 cell noCPT – qHTS for Inhibitors of human tyrosyl-DNA phosphodiesterase 1 (TDP1): qHTS in cells in absence of CPT. AID 686978, 2013. Potency, µM (top dose mostly 46.2 µM), without a hit: top-dose activity change, negative = growth inhibition, actives largely listed as inhibitors. DT40 Tdp1-/- hTDP1 cells, no CPT, ATP luminescence, 48 h. 15% of 420,000 active; further: potency means the concentration at half of the fitted maximal effect; on the % scale 0 is the no-effect control and ±100 the full control effect; nearly all actives have a fitted effect of over 55% in size
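Camptothecin absent (DMSO only). Human TDP1-complemented DT40 knockout cells, 400 cells/well, 37 °C for minimum 48 hr; ATP measured via CellTiter-Glo, 30 min dark incubation, luminescence.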
IL1B secr inh – qHTS for Inhibitors of Inflammasome Signaling: IL-1-beta AlphaLISA Primary Screen; THP-1 LPS/ATP IL-1B secretion, AlphaLISA, 16 h; hits give low values; activity change, % at 57.5 µM; 4.7% of 360,000 active; in the data active means activity change below about -50%; inconclusive means mostly about -30% to -49%; further: on the % scale 0 is the no-effect control and ±100 the full control effect
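THP-1 cells pretreated 1 hr with compounds (up to 57.5 uM final), then stimulated with LPS (250 ng/mL final) plus ATP (1.25 mM final); secreted IL-1B measured by AlphaLISA after 16 hr, decreased signal indicating inhibition.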
TDP1 cell CPT – qHTS for Inhibitors of human tyrosyl-DNA phosphodiesterase 1 (TDP1): qHTS in cells in presence of CPT; 12% of 420,000 active; Potency, µM (highest dose often 46.2 µM), for the others: top-dose activity change, negative = growth inhibition, hits mostly inhibitors; chicken DT40 Tdp1-/-;hTDP1 cells + 20 nM CPT, ATP luminescence, 48 h; further: potency means the concentration at half of the fitted maximal effect; on the % scale 0 is the no-effect control and ±100 the full control effect; nearly all actives have a fitted effect of over 55% in size
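Chicken DT40 Tdp1-/- cells stably complemented with human TDP1 were seeded at 400 cells/well in medium containing 20 nM camptothecin, exposed to pin-transferred compounds, and grown at 37 °C for at least 48 hr. Viability was read as ATP luminescence.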
HepG2 tox – qHTS for Inhibitors of TGF-b: Cytotox Counterscreen; HepG2 CAGA-GFP viability, ATP luminescence, 18 h; Potency, µM (titrated, usually from 46.1 µM), for inactives: top-dose activity change, negative = cytotoxicity, usual class: cytotoxic; 0.76% of 410,000 active; AID 588856, 2011; further: potency means the concentration at half of the fitted maximal effect
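CellTiter-Glo luminescence gave cytotoxicity after 18 hours at 37 degrees C. The cells were HepG2 CAGA-GFP in 1% FBS DMEM, stimulated with 500 pg/mL TGF-beta after compound addition. %Activity was normalised to no-cell wells (complete cell-killing) and DMSO (no toxicity), and curves were fitted and classified.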
S-ASM inh – Inhibitors of Secretory Acid Sphingomyelinase (S-ASM): qHTS. 0.006% of 340,000 active. Potency, µM (doses to about 57.5 µM), for inactives: top-dose activity change, negative = inhibition, actives largely listed as inhibitors. AID 504937, 2011. placental ASM, HMU-PC fluorogenic substrate, 60 min; further: potency means the concentration at half of the fitted maximal effect
Target sequence (P17405 47-631 limits assumed): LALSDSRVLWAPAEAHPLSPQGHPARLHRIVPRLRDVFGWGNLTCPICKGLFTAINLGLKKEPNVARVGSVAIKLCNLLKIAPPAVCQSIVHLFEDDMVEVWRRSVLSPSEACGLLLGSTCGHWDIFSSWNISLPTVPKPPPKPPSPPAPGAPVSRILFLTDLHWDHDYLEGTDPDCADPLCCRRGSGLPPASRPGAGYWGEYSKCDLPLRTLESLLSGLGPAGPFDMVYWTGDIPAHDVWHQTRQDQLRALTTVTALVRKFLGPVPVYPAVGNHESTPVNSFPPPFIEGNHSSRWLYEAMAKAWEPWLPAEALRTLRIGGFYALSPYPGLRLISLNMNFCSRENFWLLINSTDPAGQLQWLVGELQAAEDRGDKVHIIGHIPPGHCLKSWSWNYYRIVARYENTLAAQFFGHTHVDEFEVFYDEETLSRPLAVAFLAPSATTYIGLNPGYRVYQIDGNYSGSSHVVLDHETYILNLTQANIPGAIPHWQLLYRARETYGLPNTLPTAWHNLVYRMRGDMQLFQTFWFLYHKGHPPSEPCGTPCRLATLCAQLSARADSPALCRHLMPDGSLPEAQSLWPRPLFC
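Human placenta-derived ASM enzyme was preincubated with compound for 10 minutes at room temperature, then given fluorogenic substrate HMU-PC0 (9 uM final) for 60 minutes at 37 °C; a pH 10 stop preceded fluorescence reading at Ex 386/Em 447 nm.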
* marks the source's active call; other numbers are inactive results; [ ] = another dose, or the depositor's remark. Hits are enriched below; roughly 19% of the tested compounds scored in any of these assays. Unless noted, the call rests on the fitted dose curve; in most records, active means well fitted curve in the direction sought with a large enough effect; inconclusive means small, poorly fitted or top-dose-only effect, or another doubt; inactive means no such curve, though single readings can be large; an effect the other way counts as inactive or inconclusive.

Cc1ccc(NC(=O)Nc2ccccc2)nc1 was read as TGFb SMAD3 inh 0%, TDP1 cell noCPT -7%, IL1B secr inh -25, TDP1 cell CPT 9%, HepG2 tox 113% and S-ASM inh -11%.
For COc1ccc(C(C(=O)NC2CCCCC2)N(C(=O)Cc2c[nH]c3ccccc23)c2ccccc2C)cc1OC (configuration not stated) the results were TGFb SMAD3 inh -15%, TDP1 cell noCPT 21µM*, IL1B secr inh -61*, TDP1 cell CPT inconclusive, HepG2 tox 13% and S-ASM inh -4%.
CC(=O)Nc1ccc(S(=O)(=O)N2CCN(c3cc4c(cc3[N+](=O)[O-])n(C)c(=O)n4C)CC2)cc1 was read as TGFb SMAD3 inh inconclusive, TDP1 cell noCPT 18µM*, IL1B secr inh -11, TDP1 cell CPT inconclusive, HepG2 tox 2% and S-ASM inh -14%.
`COc1ccc(-c2[nH]c(-c3ccc(C)cc3)nc2SCC(=O)NCC2CCCO2)cc1` (configuration not stated) gave TGFb SMAD3 inh -30%, TDP1 cell noCPT inconclusive, TDP1 cell CPT inconclusive and HepG2 tox -3%.
`Cc1ccc2nc3[nH]c(=O)[nH]c(=O)c3c(N)c2c1` gave TGFb SMAD3 inh 4%, TDP1 cell noCPT 8.2µM*, IL1B secr inh -6, TDP1 cell CPT inconclusive, HepG2 tox -1% and S-ASM inh 286%.
Cc1c(NC(=O)c2ccc(COc3ccc4ccccc4c3)o2)c(=O)n(-c2ccccc2)n1C was read as TGFb SMAD3 inh -4%, TDP1 cell noCPT 23µM*, IL1B secr inh -14, TDP1 cell CPT inconclusive, HepG2 tox -4% and S-ASM inh -1%.
`Cc1ccc(SCC(=O)O/N=C(\N)c2cccnc2)cc1` gave TGFb SMAD3 inh -9%, TDP1 cell noCPT -18%, IL1B secr inh -13, TDP1 cell CPT -11%, HepG2 tox -8% and S-ASM inh 4%.
Screening CC(C)OC(=O)N(C)C[C@H]1OCc2cnnn2CCCC(=O)N([C@H](C)CO)C[C@@H]1C returned TGFb SMAD3 inh -1%, TDP1 cell noCPT -20%, IL1B secr inh 20, TDP1 cell CPT -4% and HepG2 tox 8%.
Screening NCCN1CCN(CC(=O)N2c3ccccc3C(=O)Nc3cccnc32)CC1 returned TGFb SMAD3 inh 0%, HepG2 tox 9% and S-ASM inh -1%.
`CN(C)CCNC(=O)c1cc2cc(Br)ccc2oc1=O` gave TGFb SMAD3 inh 2%, TDP1 cell noCPT -16%, IL1B secr inh 0, TDP1 cell CPT -36%, HepG2 tox -17% and S-ASM inh -2%.
`Oc1ccc(N=Nc2nc(-c3ccccc3)c(-c3ccccc3)[nH]2)cc1` gave TGFb SMAD3 inh -30%, TDP1 cell noCPT 23µM*, IL1B secr inh 0, TDP1 cell CPT inconclusive, HepG2 tox -28% and S-ASM inh inconclusive.
`O=C(NCc1ccco1)c1ccc([N+](=O)[O-])o1` gave TGFb SMAD3 inh 7%, TDP1 cell noCPT inconclusive, IL1B secr inh -61*, TDP1 cell CPT inconclusive, HepG2 tox 0% and S-ASM inh -1%.
For CCOC(=O)c1ccccc1NC(=O)C1CSC2(C)CCC(=O)N12 (configuration not stated) the results were TGFb SMAD3 inh 0%, TDP1 cell noCPT -24%, IL1B secr inh 8, TDP1 cell CPT -29%, HepG2 tox -9% and S-ASM inh -1%.
For CN(CC(=O)Nc1ccc(Cl)c(C(F)(F)F)c1)C(=O)C1(c2ccccc2)CC1 the results were TGFb SMAD3 inh inconclusive, TDP1 cell noCPT 16µM*, IL1B secr inh -57*, TDP1 cell CPT inconclusive, HepG2 tox -24% and S-ASM inh -7%.
`COC(=O)C1=C(c2ccccc2)c2ccccc2S(=O)(=O)N1CC(=O)Nc1cc(C)ccc1C` gave TGFb SMAD3 inh -12%, TDP1 cell noCPT inconclusive, TDP1 cell CPT -28% and HepG2 tox -15%.
For CCCNC(=O)c1cc(C2CCCCN2C(=O)c2cc(F)ccc2C)on1 (configuration not stated) the results were TGFb SMAD3 inh 5%, TDP1 cell noCPT -22%, IL1B secr inh 38, TDP1 cell CPT -28% and HepG2 tox 1%.
Screening Cc1ccc(-c2nc3ccccc3o2)cc1NC(=O)COc1ccccc1C returned TGFb SMAD3 inh 33%, TDP1 cell noCPT 4%, TDP1 cell CPT -8% and HepG2 tox 20%.
For O=C(Cn1c(=O)nc(-c2ccccc2)c2ccccc21)NCCc1ccc(Cl)cc1 the results were TGFb SMAD3 inh -6%, TDP1 cell noCPT -24%, TDP1 cell CPT -6% and HepG2 tox -2%.
Cn1c(=O)c2c(nc(SCC(=O)Nc3ccccc3F)n2Cc2ccc(Cl)cc2)n(C)c1=O was read as TGFb SMAD3 inh 0% and HepG2 tox -52%.
Screening CSc1ccc(CN(C)CC(=O)Nc2ccccc2Br)cc1 returned TGFb SMAD3 inh inconclusive, TDP1 cell noCPT inconclusive, IL1B secr inh 0, TDP1 cell CPT 23µM*, HepG2 tox -21% and S-ASM inh 2%.
